# Source: PubChem BioAssay (EPA / NIEHS)
# Records with an inconclusive call do not appear. The source made the active and inactive calls. Rule for the calls: active = hit-call score of the fitted dose curve at least 0.9, where 1 is the maximum; inconclusive = response in the unintended direction; inactive = score below 0.9.
# Read-out: Cytochrome P450 3A4 (Homo sapiens) (UniProt P08684)
# Test: CLD_CYP3A4_48hr: CellzDirect (CLD) Gene Expression Assay for xenobiotic metabolism (CYP3A4) at 48 hours (AID 2283698)
# Experimental: CLD_48hr is a cell-based, multiplexed-readout assay that uses hepatocyte, a human liver primary cell, with measurements taken at 48 hours after chemical dosing in a 96-well plate.CLD_CYP3A4_48hr is one of 16 assay component(s) measured or calculated from the CLD_48hr assay. It is designed to make measurements of mRNA induction, a form of inducible reporter, as detected with chemiluminescence signals by Quantitative Nuclease Protection Assay (qNPA) technology.Data from the assay component CLD_CYP3A4_48hr was analyzed at the endpoint, CLD_CYP3A4_48hr, in the positive analysis fitting direction relative to DMSO as the negative control and baseline of activity. Using a type of inducible reporter, gain-of-signal activity can be used to understand changes in the reporter gene as they relate to the gene CYP3A4. Furthermore, this assay endpoint can be referred to as a primary readout. To generalize the intended target to other relatable targets, this assay endpoint is annotated to the cyp intended target family, where subfamily is xenobiotic metabolism.
# Human hepatocyte cultures were treated daily for two consecutive days with fresh dosing solutions containing appropriate concentrations of the 320 ToxCast chemicals (chemical identities were blinded to CellzDirect and other ToxCast collaborators), vehicle control (0.2% DMSO), and positive control inducers as summarized in Table 1. Due to the large number of treatment groups and chemicals examined, the ToxCast chemicals were divided into two groups (spanning two independent cultures of hepatocytes from separate donor preparations (Hu778: ToxCast plates 1 and 2; Hu776: ToxCast plates 3 and 4). Each preparation of human hepatocyte cultures was treated with respective vehicle control, medium only control, set of six positive controls/reference chemicals for the five hepatic receptor pathways, and a subset of eight of the ToxCast chemicals (indoxacarb, pyrithiobac-sodium, norflurazon, cyhalofop-butyl, methomyl, thiram, acetochlor, and propiconazole). These replicate data, coupled with internal replicates designed within the blinded ToxCast chemical library, provided additional data to evaluate interindividual differences between hepatocyte preparations and their potential impact on chemical profiles.Cell morphology and integrity were evaluated using phase-contrast microscopy as an indicator of hepatocyte cell health (Tyson & Green, 1987). Cultures for each treatment group (i.e., media, vehicle [0.2% DMSO], positive control inducers [multiple concentrations], and the ToxCast chemicals [multiple concentrations]) were observed and cell morphology was assessed relative to vehicle control cultures at each harvest time point (0, 6, 24, or 48 h). […] Images were evaluated at the conclusion of the study to assess changes in cell integrity and account for the effects of chemical exposure on uncharacteristic changes in concentration-dependent gene expression profiles. The results from these determinations of apparent cytotoxicity were annotated (yes/no) alongside the corresponding qNPA data for reference.At the conclusion of each treatment period, hepatocyte cultures (96-well) were washed with 1 volume of HBSS, lysed by addition of 25 ul ArrayPlate lysis buffer (HTG, Tucson, AZ), and 70 ul/well of Denaturation Oil, denatured by incubation at 95C for 10 min, and frozen at approximately -70C until analysis by nuclease protection assay (qNPA) (Roberts et al., 2007). For qNPA analysis, cell lysates were thawed at 50C for approximately 30 min, qNPA probes were added, and samples were incubated at 95C for 10 min to begin the detection process by denaturing the target RNA, dissociating the duplexes and secondary structure hybridization. At the conclusion of the hybridization period, S1 nuclease reagent was added to each sample to digest all nonprotected nucleotides at 50C for 60-90 min. […]
# Chain of Cytochrome P450 3A4 (Homo sapiens) (P08684 whole entry, looked up): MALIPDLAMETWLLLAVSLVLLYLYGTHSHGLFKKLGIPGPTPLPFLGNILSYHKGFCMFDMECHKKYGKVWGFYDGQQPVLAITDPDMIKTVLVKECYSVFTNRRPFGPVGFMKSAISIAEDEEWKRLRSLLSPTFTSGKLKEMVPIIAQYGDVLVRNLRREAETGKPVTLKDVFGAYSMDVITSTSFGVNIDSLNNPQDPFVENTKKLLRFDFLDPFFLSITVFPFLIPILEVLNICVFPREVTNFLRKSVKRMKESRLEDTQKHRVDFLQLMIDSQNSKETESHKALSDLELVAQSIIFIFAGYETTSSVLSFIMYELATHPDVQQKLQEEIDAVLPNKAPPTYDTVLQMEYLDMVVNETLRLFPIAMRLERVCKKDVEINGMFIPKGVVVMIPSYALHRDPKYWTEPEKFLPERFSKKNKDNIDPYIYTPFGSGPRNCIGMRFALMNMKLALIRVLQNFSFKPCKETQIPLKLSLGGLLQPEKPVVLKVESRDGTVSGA
SMILES,AC50,outcome
COC(=O)c1c(Cl)nn(C)c1S(=O)(=O)NC(=O)Nc1nc(OC)cc(OC)n1,6.72 µM (active),–
CC(C)(C)[C@@H](O)[C@@H](Cc1ccc(Cl)cc1)n1cncn1,2.15 µM (active),–
CN(C)C(=O)Nc1ccc(Cl)c(Cl)c1,–,inactive
COC(=O)c1cccc(C)c1S(=O)(=O)NC(=O)Nc1nc(OCC(F)(F)F)nc(N(C)C)n1,20 µM (active),–
CCCCOC(=O)C(C)Oc1ccc(Oc2ccc(C(F)(F)F)cn2)cc1 (stereo not given),–,inactive
COC(=O)CSc1cc(N=c2sc(=O)n3n2CCCC3)c(F)cc1Cl,4.08 µM (active),–
CCCN(CCC)c1c([N+](=O)[O-])cc(C(F)(F)F)c(N)c1[N+](=O)[O-],7.62 µM (active),–
COCCO,–,inactive
C#CCOC(=O)[C@@H](C)Oc1ccc(Oc2ncc(Cl)cc2F)cc1,–,inactive
CCC(C)OC(=O)N1CCCCC1CCO (stereo not given),–,inactive
CCCN(CCC)C(=O)SCC,–,inactive
CCOC(=O)C(C)Oc1ccc(Oc2cnc3cc(Cl)ccc3n2)cc1 (stereo not given),–,inactive
c1ccc(Nc2ccccc2)cc1,–,inactive
CC1(C)C(C=C(Cl)Cl)C1C(=O)OCc1cccc(Oc2ccccc2)c1 (stereo not given),–,inactive
CCOC(=O)COc1cc(-n2ncc(C(F)(F)F)c(C)c2=O)c(F)cc1Cl,5.32 µM (active),–
CCCCC(CC)CN1C(=O)C2C3C=CC(C3)C2C1=O (stereo not given),20 µM (active),–
CCCCCOC(=O)COc1cc(N2C(=O)C3=C(CCCC3)C2=O)c(F)cc1Cl,–,inactive
CCNc1nc(N)nc(Cl)n1,–,inactive
CCN(Cc1c(F)cccc1Cl)c1c([N+](=O)[O-])cc(C(F)(F)F)cc1[N+](=O)[O-],1.9 µM (active),–
O=C(O)C1(C(=O)Nc2ccc(Cl)cc2Cl)CC1,–,inactive
COc1c(Cl)ccc(Cl)c1C(=O)O,–,inactive
Cc1nn(C)c(Oc2ccccc2)c1C=NOCc1ccc(C(=O)OC(C)(C)C)cc1,–,inactive
CCSC(=O)N(CC(C)C)CC(C)C,–,inactive
OB(O)O,–,inactive
S=C([S-])NCCNC(=S)[S-].[Mn+2],–,inactive
Oc1ccc(C(c2ccc(O)cc2)C(Cl)(Cl)Cl)cc1,–,inactive
CCOC(=O)NCCOc1ccc(Oc2ccccc2)cc1,–,inactive
CCCCOC(=O)[C@@H](C)Oc1ccc(Oc2ccc(C(F)(F)F)cn2)cc1,–,inactive
CCOC(=O)[C@H](C)Oc1ccc(Oc2nc3ccc(Cl)cc3o2)cc1,–,inactive
CSC(=O)c1cccc2nnsc12,–,inactive
